HT1080NT lethal = kills 2HG-producing HT-1080-NT fibrosarcoma cells; Potency, µM (series often up to 46.1 µM), for inactives: at the highest dose activity, negative = less viability, actives largely listed as cytotoxic; HT-1080-NT fibrosarcoma viability, CellTiter-Glo ATP luminescence, 48 h; 1.6% of 360,000 active;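 note: NT is the 2HG producing partner of a matched IDH1 knockdown line; potency is the fitted concentration of half-maximal effect; 0% = DMSO-treated cells and -100% = media-only wells without cells; nearly all actives have a fitted effect of over 55% in size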
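HT-1080-NT fibrosarcoma cells (2HG-overproducing), 750 cells/well in RPMI with 5% FBS, dosed after 2 h and incubated 48 h at 37C. CellTiter-Glo luminescence normalized to DMSO and no-cell wells; concentration-response curves fitted and classed.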
ALOX12 inh = ALOX12 (human) lipoxygenase inhibition; Potency, µM (titrated, usually from 108 µM), inactives show at the highest dose activity change, negative = inhibition, actives largely listed as inhibitors; purified 12hLO, xylenol orange hydroperoxide absorbance; P18054; 1.1% of 580,000 active; note: potency is the fitted concentration of half-maximal effect
Target sequence (P18054 whole entry, looked up): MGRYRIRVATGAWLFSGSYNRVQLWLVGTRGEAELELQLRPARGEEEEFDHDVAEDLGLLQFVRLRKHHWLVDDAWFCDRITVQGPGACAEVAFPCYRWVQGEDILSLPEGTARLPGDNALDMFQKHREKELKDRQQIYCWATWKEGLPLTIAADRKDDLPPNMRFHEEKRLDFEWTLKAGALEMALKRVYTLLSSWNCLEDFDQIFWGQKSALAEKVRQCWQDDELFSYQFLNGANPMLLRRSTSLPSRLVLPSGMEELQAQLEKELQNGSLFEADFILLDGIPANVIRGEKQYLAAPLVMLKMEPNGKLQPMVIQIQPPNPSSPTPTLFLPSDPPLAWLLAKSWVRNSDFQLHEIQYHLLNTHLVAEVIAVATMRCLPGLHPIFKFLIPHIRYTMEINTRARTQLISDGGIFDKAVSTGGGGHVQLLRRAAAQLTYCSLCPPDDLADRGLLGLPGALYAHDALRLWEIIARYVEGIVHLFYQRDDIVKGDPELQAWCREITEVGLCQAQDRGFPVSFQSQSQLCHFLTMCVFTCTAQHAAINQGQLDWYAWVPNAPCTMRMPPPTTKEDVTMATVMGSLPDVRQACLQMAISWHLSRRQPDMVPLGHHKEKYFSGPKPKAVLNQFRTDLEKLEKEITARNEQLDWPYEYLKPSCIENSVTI
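Hydroperoxide product was detected by ferrous iron/xylenol orange as the 573 to 405 nm absorbance ratio. Arachidonic acid at 40 uM (final) was turned over for 30 min at room temperature by 150 nM human 12hLO, pH 7.0 Hepes buffer, after 15 min compound preincubation.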
DT40 TDP1 CPT = DT40-hTDP1 cell growth loss with CPT; chicken DT40 Tdp1-/-;hTDP1 cells + 20 nM CPT, ATP luminescence, 48 h; Potency, µM (titrated, usually from 46.2 µM), without a hit: at the highest dose activity change, negative = growth inhibition, actives largely listed as inhibitors; 12% of 420,000 active; note: potency is the fitted concentration of half-maximal effect; nearly all actives have a fitted effect of over 55% in size
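Cell growth measured by CellTiter-Glo luminescence after a minimum 48 h, 37 C compound exposure with 20 nM CPT in Tdp1-knockout DT40 cells stably expressing hTDP1, seeded 400/well; qHTS titration format.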
DT40 TDP1 no CPT = qHTS for Inhibitors of human tyrosyl-DNA phosphodiesterase 1 (TDP1): qHTS in cells in absence of CPT | DT40 Tdp1-/- hTDP1 cells, no CPT, ATP luminescence, 48 h | Potency, µM (series often up to 46.2 µM), for inactives: at the highest dose activity change, negative = growth inhibition, most hits filed as inhibitors | 15% of 420,000 active; note: potency is the fitted concentration of half-maximal effect; nearly all actives have a fitted effect of over 55% in size
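A cellular qHTS used chicken DT40 cells lacking endogenous Tdp1 but carrying stably transfected human TDP1. Compounds were applied without camptothecin, and cell growth kinetics were judged by ATP-dependent luminescence after ≥48 hr.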
HT1080 IDH1KD tx = HT-1080 IDH1 knockdown cell toxicity (counter line). HT-1080 IDH1 knockdown viability, ATP luminescence, 48 h. Potency, µM (highest dose often 46.1 µM), for the others: top-dose activity, negative = toxicity, actives largely listed as cytotoxic. 2% of 360,000 active;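 note: potency is the fitted concentration of half-maximal effect; 0% = DMSO wells and -100% = cell-free medium wells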
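Luminescent ATP read-out (CellTiter-Glo, 10 min at room temperature) after 48 h compound exposure at 37 °C gave viability of IDH1-knockdown HT-1080 cells. Activity was normalised to DMSO and cell-free wells, then fitted as concentration-response curves.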
IL1B secr inh = blocks inflammasome-driven IL-1 beta release; THP-1 LPS/ATP IL-1B secretion, AlphaLISA, 16 h; active compounds read low; 4.7% of 360,000 active; activity change, % at 57.5 µM; in the data active = activity change below about -50%; inconclusive = mostly about -30% to -49%
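Secreted IL-1B measured by AlphaLISA bead assay after 16 h compound exposure of THP-1 cells; compounds (final up to 57.5 uM) added 1 h before LPS (250 ng/mL) and ATP (1.25 mM) stimulation; lower signal means less secretion.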
Starred values were filed as active, the others as inactive. The full list was thinned out, with hits kept by preference. Unless noted, calls come from the whole dose curve; as a rule, active = well fitted curve in the direction sought with a large enough effect; inconclusive = small, poorly fitted or top-dose-only effect, or another doubt; inactive = no such curve, though single readings can be large; an effect the other way counts as inactive or inconclusive. Unless noted, % is set by controls: 0 for no effect and ±100 for the full control effect.

`COc1ccc(CN2CC3(CCN(S(=O)(=O)c4c(C)nn(C)c4C)CC3)C2=O)cc1` gave ALOX12 inh 21%.
`CCOC(=O)c1c(C)[nH]c(C)c1C(=O)COC(=O)C1CCCN1S(=O)(=O)c1ccccc1F` (stereo not drawn) gave HT1080NT lethal 1%, ALOX12 inh 34%, DT40 TDP1 CPT 12µM*, DT40 TDP1 no CPT 15µM*, HT1080 IDH1KD tx 0% and IL1B secr inh 27.
`COc1cc2nc(NCC3CCCO3)n3nc(-c4cccnc4)nc3c2cc1OC` (stereo not drawn) gave HT1080NT lethal 9%, ALOX12 inh 11%, DT40 TDP1 CPT 9.2µM*, DT40 TDP1 no CPT 21µM*, HT1080 IDH1KD tx 10% and IL1B secr inh -20.
CC1=C[C@@H](CNS(=O)(=O)c2ccccc2)[C@H](C(C)C)C[C@H]1CC(=O)NCc1ccc(C#N)cc1 was read as ALOX12 inh 35µM*.
CN(Cc1ccccc1)S(=O)(=O)c1ccc(Cl)c(C(=O)NCCCN2CCCC2=O)c1 was read as HT1080NT lethal 5%, ALOX12 inh 2%, DT40 TDP1 CPT inconclusive, DT40 TDP1 no CPT 16µM*, HT1080 IDH1KD tx -5% and IL1B secr inh 24.
Screening Cc1nn(Cc2ccc(C(=O)N3CCCC3)o2)c(C)c1[N+](=O)[O-] returned HT1080NT lethal -4%, ALOX12 inh 11%, DT40 TDP1 CPT -16%, DT40 TDP1 no CPT 18%, HT1080 IDH1KD tx 1% and IL1B secr inh 45.
CC(C)COC(=O)CN1C(=O)S/C(=C/c2ccc(Cl)cc2)C1=O was read as ALOX12 inh 24%.
For CCCN1C(=O)c2[nH]nc(-c3ccccc3O)c2C1c1ccc(OCc2ccccc2)c(OCC)c1 (stereo not drawn) the results were ALOX12 inh 0%, DT40 TDP1 CPT 23µM* and DT40 TDP1 no CPT 16µM*.
CC(=O)c1cccc(NC(=O)C2CCN(c3nnc(-n4cccc4)s3)CC2)c1 was read as ALOX12 inh 3%, DT40 TDP1 CPT inconclusive and DT40 TDP1 no CPT inconclusive.
COc1ccc(C(CNC(=O)C2CCN(S(=O)(=O)c3ccc4c(c3)CCC4)CC2)N(C)C)cc1 (stereo not drawn) was read as ALOX12 inh -44%.
Screening COC(=O)c1ccc(OC(=O)c2ccccc2OCc2ccc(Cl)cc2)cc1 returned ALOX12 inh -19%.
For COc1ccc(C)cc1NC(=O)CNC(c1ccccc1)c1ccccc1 the results were HT1080NT lethal -1%, ALOX12 inh 0%, DT40 TDP1 CPT inconclusive, DT40 TDP1 no CPT inconclusive, HT1080 IDH1KD tx 12% and IL1B secr inh -6.
CCOc1ccccc1CN1C[C@@H](CO)[C@H](NC(C)=O)C1 was read as ALOX12 inh 61%.
Screening CC(C)(C)OC(=O)NCCCC[C@H](NC(=O)c1nc[nH]c1C(=O)N1CCN(c2ccccc2)CC1)C(=O)OC(C)(C)C returned HT1080NT lethal -1%, ALOX12 inh 6%, DT40 TDP1 CPT inconclusive, DT40 TDP1 no CPT 18µM*, HT1080 IDH1KD tx -19% and IL1B secr inh -55*.
Screening C=C1CCN([C@@H](CC(C)C)C(=O)NN2CCOCC2)S(=O)(=O)c2ccccc21 returned HT1080NT lethal 2%, ALOX12 inh 4%, DT40 TDP1 CPT 3%, DT40 TDP1 no CPT 17%, HT1080 IDH1KD tx 9% and IL1B secr inh -15.
For COc1ccc2oc(=O)c(-c3csc(Nc4ccc(C)cc4)n3)cc2c1 the results were ALOX12 inh -28%.
For C#CCSc1nc2sc3c(c2c(=O)n1C)CCC3 the results were HT1080NT lethal 11%, ALOX12 inh -6%, DT40 TDP1 CPT -2%, DT40 TDP1 no CPT 12%, HT1080 IDH1KD tx 11% and IL1B secr inh -2.
